Screens (PubChem)
Chronic BCR inh – inhibitors of chronic active B-cell receptor signaling; Potency, µM (titrated, usually from 46.1 µM), usual class: inhibitors; AID 493014; ABC-DLBCL IkBa-CBG/CBR reporter, luminescence ratio, 4 h; actives 0.05% (n = 340,000); active means well fitted inhibition curve with a large enough effect in the signal ratio, with a control signal flat, not every such curve was filed as active; inconclusive means small, poorly fitted or top-dose-only effect, or effect the other way, or a change in a side signal; the % refers to the signal ratio
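TMD8 human ABC-DLBCL cells with doxycycline-inducible IκBα–green luciferase fusion and unfused red luciferase, in 0.5% FBS medium; compounds up to 46 uM, 4 h at 37C. Green/red luminescence ratio, filter-overlap corrected, fitted to concentration-response curves.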
IL1B secr inh – inflammasome signaling inhibition, IL-1 beta readout; THP-1 LPS/ATP IL-1B secretion, AlphaLISA, 16 h; stronger effect = lower value; activity change, % at 57.5 µM; actives 4.7% (n = 360,000); in the data active means activity change below about -50%; inconclusive means mostly about -30% to -49%
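THP-1 cells pretreated 1 hr with compounds (up to 57.5 uM final), then stimulated with LPS (250 ng/mL final) plus ATP (1.25 mM final); secreted IL-1B measured by AlphaLISA after 16 hr, decreased signal indicating inhibition.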
DT40 TDP1 CPT – DT40-hTDP1 cell growth loss with CPT | chicken DT40 Tdp1-/-;hTDP1 cells + 20 nM CPT, ATP luminescence, 48 h | Potency, µM (top dose mostly 46.2 µM), most hits filed as inhibitors | actives 12% (n = 420,000); further: nearly all actives have a fitted effect of over 55% in size
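Cell growth measured by CellTiter-Glo luminescence after a minimum 48 h, 37 C compound exposure with 20 nM CPT in Tdp1-knockout DT40 cells stably expressing hTDP1, seeded 400/well; qHTS titration format.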
MCF10A rerep – DNA re-replication induction in MCF 10a cells; Potency, µM (series often up to 46.1 µM), hits mostly activators; actives 2.9% (n = 350,000); MCF 10A DNA re-replication, Hoechst nuclear intensity, 48 h; further: nearly all actives have a fitted effect of over 50% in size
TDP1 cell noCPT – qHTS for Inhibitors of human tyrosyl-DNA phosphodiesterase 1 (TDP1): qHTS in cells in absence of CPT | DT40 Tdp1-/- hTDP1 cells, no CPT, ATP luminescence, 48 h | Potency, µM (doses to about 46.2 µM), usual class: inhibitors | actives 15% (n = 420,000); further: nearly all actives have a fitted effect of over 55% in size
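Chicken DT40 Tdp1-/- cells stably complemented with human TDP1 were seeded at 400 cells/well with DMSO in place of 20 nM camptothecin. After compound pinning, cells grew at least 48 hr at 37 °C; viability read by CellTiter-Glo luminescence.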
SW480 rereplic – inducers of DNA re-replication in SW480 colon cancer cells | SW480 DNA re-replication, Hoechst DNA content imaging, 48 h | Potency, µM (highest dose often 46.1 µM), most hits filed as activators | actives 1.8% (n = 340,000) | AID 624297; further: nearly all actives have a fitted effect of over 55% in size
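Treated cells incubate 48 hr (37 C, 5% CO2), are stained 40 min with Hoechst, and nuclear fluorescence is enumerated; a rise in nuclei with high DNA signal marks re-replication.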
Large screens that a line does not name were inactive. Shown are actives, neighbours in structure and some others; about 19% of the full set was active somewhere. Unless noted, the call rests on the fitted dose curve; in most records, active means well fitted curve in the direction sought with a large enough effect; inconclusive means small, poorly fitted or top-dose-only effect, or another doubt; inactive means no such curve, though single readings can be large; an effect the other way counts as inactive or inconclusive.

CCN1C(=O)[C@H]2[C@@H](c3ccc(-c4cc(C(C)=O)cs4)cc3)N3CCCC[C@@]3(C(=O)OC)[C@H]2C1=O	DT40 TDP1 CPT inconclusive, TDP1 cell noCPT 18µM
COC(=O)c1nccnc1C(=O)Nc1ccccc1N1CCOCC1	none
CCOc1ccc(NC(=O)Cn2c(CCC(=O)O)ccc2-c2ccc(C)cc2)cc1	TDP1 cell noCPT inconclusive (no result: Chronic BCR inh, IL1B secr inh, MCF10A rerep, SW480 rereplic)
CN(Cc1ccccc1)c1nc2c(c(=O)n(C)c(=O)n2C)n1CCCc1ccccc1	DT40 TDP1 CPT 23µM, MCF10A rerep 26µM, TDP1 cell noCPT 16µM
O=C(CC1SC(=Nc2ccccc2)N(CCc2c[nH]c3ccccc23)C1=O)Nc1ccccc1F (configuration not stated)	IL1B secr inh -80.2, DT40 TDP1 CPT inconclusive, MCF10A rerep inconclusive, TDP1 cell noCPT inconclusive
COc1ccc(OC)c(NC(=O)c2nc(S(=O)(=O)Cc3ccccc3F)ncc2Cl)c1	DT40 TDP1 CPT 1µM, TDP1 cell noCPT 0.63µM (no result: Chronic BCR inh, IL1B secr inh, MCF10A rerep, SW480 rereplic)
CCN(CC)C(=O)C1=C(C)N(CCCN2CCCC2=O)C(=O)C(CC(=O)NCCCCc2ccccc2)C1 (configuration not stated)	none (no result: Chronic BCR inh, MCF10A rerep, SW480 rereplic)
COc1ccc(-c2nn3c(-c4cc(-c5ccccc5)n[nH]4)nnc3s2)cc1OC	DT40 TDP1 CPT 2.82µM, TDP1 cell noCPT 4.47µM (no result: Chronic BCR inh, IL1B secr inh, MCF10A rerep, SW480 rereplic)
O=S(=O)(Nc1nc2ccccc2nc1-[n+]1cccc(N=C([O-])c2ccc(Cl)cc2)c1)c1ccccc1	IL1B secr inh -73, DT40 TDP1 CPT inconclusive, TDP1 cell noCPT inconclusive, SW480 rereplic inconclusive
Cc1ccc(S(=O)(=O)NCc2ccccc2)cc1C(=O)NCC(=O)Nc1c(C)cccc1C	DT40 TDP1 CPT inconclusive, TDP1 cell noCPT 21µM (no result: Chronic BCR inh, MCF10A rerep, SW480 rereplic)
O=C(NCc1ccccc1)c1ccc(S(=O)(=O)N2CCCc3ccccc32)cc1	Chronic BCR inh inconclusive, MCF10A rerep inconclusive
O=C(COc1ccc(Cl)cc1)Nc1ncc([N+](=O)[O-])s1	Chronic BCR inh inconclusive, DT40 TDP1 CPT 26µM, MCF10A rerep inconclusive, TDP1 cell noCPT 23µM
CC1(C)CC(NC2C3CC4CC(C3)CC2C4)CC(C)(C)N1 (configuration not stated)	DT40 TDP1 CPT 18µM, TDP1 cell noCPT 15µM, SW480 rereplic inconclusive (no result: IL1B secr inh)
O=C(c1cc(F)c(F)c(F)c1F)N1CCN(C(=O)C2CCCO2)CC1 (configuration not stated)	none
O=C(CNC(=O)c1ccccc1F)OCCOc1cccc(Cl)c1	SW480 rereplic inconclusive
O=C(Cc1n[nH]c(=O)[nH]c1=O)N/N=C/CCc1ccccc1	Chronic BCR inh inconclusive
COc1cccc(C(=O)NNc2c3ccccc3nc3ccccc23)c1	DT40 TDP1 CPT inconclusive, TDP1 cell noCPT 11.6µM
COc1ccccc1P(=O)(c1ccccc1)c1ccc([N+](=O)[O-])cc1 (configuration not stated)	TDP1 cell noCPT inconclusive
C=C(C)CN=C1SC(C(=O)Nc2sc3c(c2C(=O)OC)CCC3)C(N)=C1C(N)=O (configuration not stated)	Chronic BCR inh inconclusive, DT40 TDP1 CPT inconclusive, MCF10A rerep 4.1µM, TDP1 cell noCPT inconclusive, SW480 rereplic inconclusive
CC(C)(C)NS(=O)(=O)c1cc(C(=O)Nc2sccc2C#N)ccc1Cl	DT40 TDP1 CPT 16.4µM, MCF10A rerep inconclusive, TDP1 cell noCPT 11.6µM
O=C(NCC(F)(F)F)[C@H]1O[C@@H](n2ccc(=O)[nH]c2=O)[C@H](O)[C@@H]1O	none (no result: Chronic BCR inh, MCF10A rerep, SW480 rereplic)
Cc1nnc(NC(=O)CSc2nc(C(C)C)nc3sc(C)c(C)c23)s1	DT40 TDP1 CPT inconclusive, TDP1 cell noCPT 8.2µM
COc1ccc(C2CC(=O)Oc3c(C(CCN4CCOCC4)c4cc(OC)c(OC)c(OC)c4)c(OC)cc(OC)c32)cc1 (configuration not stated)	DT40 TDP1 CPT inconclusive
